This note sets out measurements from PubChem BioAssay (Tox21).

Several values for one entry are separate records, joined by “and”; a condition that tells them apart may be missing. Identical values can stand only once. Records with an inconclusive call do not appear. A call without a number means that no potency is given here. Activity calls are given as the source filed them. Calls come from the whole dose curve; as a rule, active = well fitted cell-killing curve with a large enough effect in the repeat runs; inconclusive = weak or mixed curves, or effect the other way; inactive = no such curve, though single readings can be large or run the other way.
Potency is the fitted concentration of half-maximal effect.

This assay in a line: qHTS assay to identify small molecule antagonists of the thyroid receptor (TR) signaling pathway - cell viability counter screen (AID 743064). Note: nearly all actives have a fitted effect of over 50% in size. Particulars: GH3.TRE-Luc viability, CellTiter-Fluor, 24 h; series mostly up to 70.3 µM. The text has this:
National Center for Advancing Translational Sciences [NCATS]
NIH Chemical Genomics Center [NCGC]
U.S. Environmental Protection Agency [EPA]
National Institutes of Environmental Health Sciences [NIEHS]
National Toxicology Program [NTP]
U.S. Food and Drug Administration [FDA]
Thyroid receptor (TR), a nuclear hormone receptor, plays an important role in development, proliferation, differentiation, metabolism, brain function, and cardiovascular system. […] To profile the Tox21 10K compound library in TR signaling, a cell-based GH3-TRE-Luc assay (GH3.TRE-Luc cell line, developed by the laboratory of Dr. Albertinka J. Murk, Wageningen University) was used to measure the inhibition of TR. GH3 (rat pituitary tumor) cells stably expressing a TR activity sensor consisting of two TR response elements and a luciferase reporter gene. The cytotoxicity of the Tox21 compound library against the GH3.TRE-Luc cell line was tested in parallel by measuring the cell viability using CellTiter-Fluor assay (Promega, Madison, WI) in the same wells.
Tox21 Assay Protocol Summary:
GH3.TRE-Luc cells were dispensed at 1500 cells/4 uL/well into 1536-well white solid bottom plates using a Multidrop Combi dispenser (Thermo Fisher Scientific Inc., Waltham, MA). After the assay plates were incubated at 37 C for 4 hours, 23 nL of library compound or DMSO controls was transferred to the assay plates by a pintool station (Kalypsys, San Diego, CA), followed by addition of 1 ul of T3 (1 nM, final concentration in the wells) to stimulate TR transactivation. The assay plates were incubated at 37 C for 23.5 h, and then 1 uL of CellTiter-Fluor reagent (Promega, Madision, WI) of measuring cytotoxicity was added to each well using a Bioraptr Flying Reagent Dispenser (FRD) workstation (Beckman Coulter, Indianapolis, IN, USA). The plates were incubated at 37C and 5% CO2 for additional 30 min, and fluorescence intensity was measured by a ViewLux plate reader (PerkinElmer, Shelton, CT).
(qHTS replaces the single test concentration by a dilution series.)
As for `CCC(=O)c1ccc(Cl)cc1`, the Potency result is “inactive”.
On to `CC(Cl)(Cl)Cl`, for which the Potency result was “inactive”.
For `COc1cc(CCN)cc(OC)c1OC` the value was “inactive”; for `CCOC(=O)C(SP(=S)(OC)OC)c1ccccc1` (stereo not given), “inactive”; for `NC1(c2ccccc2)CCCCC1`, 42.9 µM (active).
For `Clc1ccc(C(Cl)(Cl)Cl)cn1` the value was “inactive”; for `C=C1CC[C@@]2(O)[C@H]3Cc4ccc(O)c5c4[C@@]2(CCN3CC2CC2)[C@H]1O5`, “inactive”; for `COc1ccc(C=O)cc1O`, “inactive”.
Under `CCCN1CCC[C@@H]2Cc3[nH]ncc3C[C@H]21` stands “inactive”.
Take `CCOP(=O)(CN(CCO)CCO)OCC`: the Potency entry was “inactive”.
Take `C[C@H]1CCCC(=O)CCC/C=C/c2cc(O)cc(O)c2C(=O)O1`: the Potency is 23.4 µM (active) and 20 µM (active).
With `CCOP(=S)(OCC)Oc1ccc(Cl)cc1Cl`, the Potency result was “inactive”.
For `O=[N+]([O-])CCO` the value was “inactive”; for `Clc1nc(Cl)nc(Nc2ccccc2Cl)n1`, “inactive”.
For `CCCCCCC(=O)CCCCCC/C=C/C[C@@H](O)[C@H](O)[C@@](N)(CO)C(=O)O` the value was “inactive”; for `C=C(C)[C@H]1CN[C@H](C(=O)O)[C@H]1CC(=O)O`, “inactive”.
Under `O=C1CC(=O)NC(=O)N1` stands “inactive”.
On to `C=C1C[C@@H]2[C@H](CC[C@]3(C)C(=O)CC[C@@H]23)[C@@]2(C)C=CC(=O)C=C12`, for which the Potency entry is “inactive”.
For `CC(C)[C@]12CC(=O)[C@H](C)[C@H]1C2` the value was “inactive”.
Take `CC(O)CCl` (stereo not given): the Potency result was “inactive”.
For `O=S1(=O)OCCO1` the value was “inactive”.
Under `COP(=O)(OC)O/C(C)=C/C(=O)N(C)C` stands “inactive”; under `O=C(CCl)NCO`, “inactive”.
Under `CC(C)NCC(O)c1ccc([N+](=O)[O-])cc1` (stereo not given) stands “inactive”.
As to `C(COCC1CO1)OCC1CO1` (stereo not given), the Potency entry is “inactive”.
For `CON(C)C(=O)Nc1ccc(Br)cc1` the value was “inactive”.
For `COC(=O)c1ccccc1CS(=O)(=O)NC(=O)Nc1nc(OC)cc(OC)n1` the value was “inactive”.
Under `CC(C)C(C)(N)C#N` (stereo not given) stands “inactive”; under `O=[N+]([O-])c1cccc(CCl)c1`, “inactive”; under `COc1ccccc1OC`, “inactive”.
Regarding `CNC(=O)Oc1cc(C)c(N(C)C)c(C)c1`, the Potency result is “inactive”.
Under `ClC(Cl)(Cl)Cl` stands “inactive”; under `C#CCOC(=O)/C=C(C)/C=C/CC(C)CCCC(C)C` (stereo not given), “inactive”; under `C/C=C/CC#N`, “inactive”.
Regarding `BrCC1CO1` (stereo not given), the Potency result is “inactive”.
Under `O=C(Cl)CCl` stands “inactive”; under `Cc1ccc(Cl)c(O)c1`, “inactive”.
For `CN(CCO)CCO` the value was “inactive”; for `O=CCCl`, “inactive”; for `C/C(=N\NC(=O)Nc1cc(F)cc(F)c1)c1ncccc1C(=O)O`, “inactive”.
